About 79,000 compounds went through this panel and 15% of them were active in at least one assay; those are over-represented in the sample as a whole. Active and inactive are the calls of the source. Rule as the data show it: active = growth inhibition above about 70%; inactive = the rest.
Columns and labels:
[1] = NCI Yeast Anticancer Drug Screen. Data for the rad50 strain (AID 155);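 also: 0% = growth of vehicle-only cultures of the same strain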; conditions: S. cerevisiae rad50 strain growth inhibition; at 50.0 µM; active compounds read high
How it was run: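 A DNA repair-deficient yeast mutant serves as the test organism; compound-induced growth inhibition is calculated against vehicle-treated cells.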

[2] = NCI Yeast Anticancer Drug Screen. Data for the mec2-1 strain (AID 157); conditions: S. cerevisiae mec2-1 strain, at 50.0 µM, active compounds read high
How it was run: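 Using mec2-1 yeast: add compound, measure growth, express inhibition versus vehicle-treated cultures.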

[3] = NCI Yeast Anticancer Drug Screen. Data for the sgs1 mgt1 strain (AID 161);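 also: 0% = growth of cultures given vehicle only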; conditions: S. cerevisiae sgs1 mgt1 strain, at 50.0 µM, active compounds read high
How it was run: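 Percent growth inhibition was derived by comparing compound-exposed mutant yeast with vehicle-exposed cultures. The strain carries alterations in DNA damage repair.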

[4] = NCI Yeast Anticancer Drug Screen. Data for the cln2 rad14 strain (AID 165);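 also: 0% = growth equal to vehicle treated cultures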; conditions: S. cerevisiae cln2 rad14 strain, at 50.0 µM, active compounds read high
How it was run: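 Yeast strain cln2 rad14, bearing defects in cell cycle control and DNA repair, serves as the test system; values reflect growth inhibition compared with vehicle.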

[5] = NCI Yeast Anticancer Drug Screen. Data for the bub3 strain (AID 167); conditions: S. cerevisiae bub3 mutant strain, at 50.0 µM, active compounds read high
How it was run: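 Inhibition values come from growth of compound-treated mutant yeast normalised to vehicle-treated controls.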

[6] = NCI Yeast Anticancer Drug Screen. Data for the mlh1 rad18 strain (AID 175); conditions: S. cerevisiae mlh1 rad18 strain growth inhibition; at 50.0 µM; active compounds read high
How it was run: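 Steps: expose repair-defective yeast to compound; measure growth; express inhibition against vehicle-treated controls.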

Measured: growth inhibition

C=CCNC(=O)CCCCCCC/C=C\CCCCCCCC
inactive: [1] 16.6% | [2] -8.5% | [3] -1.45% | [4] -27.6% | [5] -2.85% | [6] 9.4%

O=[N+]([O-])c1ccccc1-c1ccccc1[N+](=O)[O-]
inactive: [1] 24.7% | [2] 16.3% | [3] 33.8% | [4] 10% | [5] -24.4% | [6] -10.8%

Clc1cc(Cl)c2ncccc2c1
inactive: [1] 4.05% | [2] 17.9% | [3] 3.3% | [4] -30.2% | [5] 17.8% | [6] 11.8%

COc1cc(SC)c(OC)cc1C
inactive: [1] 4.15% | [2] 0.65% | [3] -12.4% | [4] -22.4% | [5] -6% | [6] 4.85%

O=C(O)c1cccc(C(=O)O)[n+]1[O-]
inactive: [1] 6.05% | [2] -22.6% | [3] -17.8% | [4] 2.4% | [5] -11.8% | [6] -10%

C[CH2][Sn]([CH2]C)([O][P+](=O)C[Si](C)(C)c1ccccc1)[O][P+](=O)C[Si](C)(C)c1ccccc1 (stereo not given)
inactive: [1] 3.8% | [2] 29.6% | [3] 12.7% | [4] -3.55% | [5] -3.35% | [6] 17.9%

O=C(CO)CC(=O)CCC(=O)Nc1cccc([N+](=O)[O-])c1
inactive: [1] -4.7% | [2] 21.5% | [3] 0% | [4] 42.8% | [5] -12.3% | [6] -4.35%

C[C@H](N)[C@@H](O)/C=C/c1ccccc1
inactive: [1] 8% | [2] -16.9% | [3] -0.05% | [4] -4.7% | [5] -9.7% | [6] -8.7%

NC(CCNCCc1ccccc1)CNCCc1ccccc1 (stereo not given)
inactive: [1] 29.7% | [2] -11.6% | [3] 10.9% | [4] -2.85% | [5] -6.5% | [6] -7.15%

O=C(O)CSc1n[nH]c(-c2ccc(O)cc2)n1
inactive: [1] -18.3% | [2] -7.25% | [3] -7.5% | [4] 18.6% | [5] 4.95% | [6] 37.2%

c1ccc(-c2cc(-c3ccccc3)nc(-c3ccccc3)c2)cc1
inactive: [1] -7.2% | [2] -4.05% | [3] 10.1% | [4] -33% | [5] 9.65% | [6] 1.6%

CCC(C(=O)O)(C(C)C)C(C)C
inactive: [1] 5.8% | [2] 30.9% | [3] 12.9% | [4] 12.4% | [5] -0.05% | [6] 8.1%

COc1ccc(C2=Nc3c(nc(SC)[nH]c3=O)NC(c3ccccc3)C2)cc1 (stereo not given)
inactive: [1] 9.45% | [2] 9.3% | [3] 19.3% | [4] 6.15% | [5] 28.3% | [6] -3.15%

O=C(Nc1ccccc1CCl)Nc1ccccc1CCl (tested in a mixture with another compound)
inactive: [1] 7.6% | [2] 3.35% | [3] -11.4% | [4] 3.65% | [5] -4.1% | [6] 15.4%

CCCCCCCCCCCCN1CCCN(CCCCCCCCCCCC)CC1
active: [2] 99.2% | [4] 96.7% | [5] 98.7% | [6] 99.2%
inactive: [1] 56.7% | [3] 7.45%

NC1=NS(=O)(=O)Nc2nc(-c3ccccc3)c(-c3ccccc3)nc21
inactive: [1] -24.6% | [2] -10.2% | [3] 12.5% | [4] -0.85% | [5] 2.6% | [6] 7.3%

N#Cc1cn(Cc2ccccc2)c2ccccc2c1=O
inactive: [1] -0.3% | [2] -3.15% | [3] 3.95% | [4] 47.9% | [5] 7.3% | [6] 1.15%

COc1ccc2c(c1O)-c1cccc3c1C(C2)N(CCOCCCl)CC3 (stereo not given)
inactive: [1] 28.4% | [2] -12.8% | [3] -19.9% | [4] 12.9% | [5] 3.15% | [6] -8.85%

CN(C)CC1CCCC(CN(C)C)C1OC(=O)c1ccccc1 (stereo not given)
inactive: [1] 23% | [2] -5.15% | [3] 9.25% | [4] -37.5% | [5] 14.4% | [6] 50.9%

COC(=O)C12C3C4C1C1C2C3C41C(=O)N(C(C)C)C(C)C (stereo not given)
inactive: [1] 7.75% | [2] -1.45% | [3] -3.4% | [4] -3.55% | [5] 3.5% | [6] -14%

CN1CC2=C(NC(=S)NC2c2ccccc2)/C(=C/c2ccccc2)C1 (stereo not given)
inactive: [1] -14.5% | [2] -8.75% | [3] 5.65% | [4] 6.8% | [5] 22.4% | [6] -13.2%

CCCC(=O)OCCOc1ccccc1
inactive: [1] 18.1% | [2] 2.3% | [3] 11% | [4] 7.2% | [5] 0.8% | [6] 2.5%

CCCCCCC1(C=O)NC(=O)NC1=O (stereo not given)
inactive: [1] 4.2% | [2] -12% | [3] -11.2% | [4] -14.1% | [5] -4.6% | [6] -1.35%

Cc1ccc(N2CCCCN(c3ccc(C)cc3)/C(c3ccccc3)=C\2c2ccccc2)cc1
inactive: [1] -8.55% | [2] -7.3% | [3] -7% | [4] -8.2% | [5] -1.35% | [6] -29.9%

Cc1ccc(SS(=O)(=O)c2ccc([N+](=O)[O-])cc2)cc1
inactive: [1] 13.9% | [2] 12.4% | [3] 9.3% | [4] -29.4% | [5] -5.45% | [6] 16.6%

Oc1c(Br)cc(CN(Cc2cc(Br)c(O)c(Br)c2)C2CCCCC2)cc1Br
inactive: [1] -2.75% | [2] -6.5% | [3] -21.3% | [4] -15.7% | [5] -23.1% | [6] 5.4%

NC(Cc1ccccc1)C(=O)NCC(=O)Oc1ccc([N+](=O)[O-])cc1 (stereo not given)
inactive: [1] 36.5% | [2] 20.4% | [3] 20.1% | [4] 18.1% | [5] 2.35% | [6] 23.1%

O=C(O)c1ccc([N+](=O)[O-])cc1Cl
inactive: [1] -11.9% | [2] -10% | [3] -1.55% | [4] 8.15% | [5] -3.25% | [6] -7.55%

COc1ccc(NC(=O)C(=O)Cc2ccc([N+](=O)[O-])c([N+](=O)[O-])c2CC(=O)C(=O)Nc2ccc(OC)cc2OC)c(OC)c1
inactive: [1] 0.35% | [2] -36.1% | [3] -44% | [4] 17.8% | [5] 6.15% | [6] 8.05%

CCOC(=O)C(=O)Nc1ccc2cc(OC)ccc2c1C#N
inactive: [1] 13.8% | [2] 14.2% | [3] 14.8% | [4] 35.2% | [5] 19.4% | [6] -17.8%

COc1cc2c(c(OC)c1OC)-c1ccc(SCC3CCC4CC3C4(C)C)c(=O)cc1C(NC(C)=O)CC2 (stereo not given)
active: [1] 97.5% | [2] 97.3% | [3] 98% | [4] 96.2% | [5] 95.9% | [6] 96.9%

NC(=O)N/N=C(/Cl)C(=O)NNC(N)=O
inactive: [1] -4.4% | [2] 6.25% | [3] -10.5% | [4] -81.2% | [5] -0.95% | [6] -27.1%

CC1=NN(C)C(=O)C1
inactive: [1] 1.45% | [2] 3.3% | [3] 1.9% | [4] -0.4% | [5] -3.05% | [6] 9.25%

CC/C(=N\N=C(/CC)c1ccc[nH]1)c1ccc[nH]1
inactive: [1] 36.8% | [2] -23.8% | [3] 10.2% | [4] 5.9% | [5] 23.3% | [6] 9.25%

N#CC(CCc1nc(N)nc(N)n1)(CCc1nc(N)nc(N)n1)c1ccccc1
inactive: [1] -6.7% | [2] -19.1% | [3] 1.9% | [4] -45.7% | [5] -1.2% | [6] -14.9%

NCCN1CCCCCc2ccccc21
inactive: [1] -63.2% | [2] -53% | [3] -49.8% | [4] -17.4% | [5] -41.1% | [6] -39.3%

COCCOC(=O)c1ccc(C(N)=NC2CCCCC2)cc1
inactive: [1] -1.2% | [2] 4.25% | [3] 3.9% | [4] 0.95% | [5] 8.65% | [6] -0.7%

O=C(NCCN1CCCCC1)c1ccc(Br)cc1
inactive: [1] -15.2% | [2] -16.4% | [3] -12.6% | [4] -6% | [5] -18.9% | [6] -47.1%

NCc1ccc(S(=O)(=O)Nc2cc(Br)cc(Br)c2)cc1
inactive: [1] 16.4% | [2] 14.8% | [3] 30.2% | [4] 35.1% | [5] 12% | [6] 30.4%

Cc1cc(=O)c(O)c(C)o1
inactive: [1] -1.4% | [2] -2.9% | [3] -3.4% | [4] 2.5% | [5] -0.05% | [6] -1.7%
